# Measurements reported in article PMC5540273 (PLoS ONE, 2017).
# Tested on: FLT4
# Conditions: concentration: 1 μM, replicates: in singlicate; n = 1
# 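Note: KINOMEscan kinase panel screen.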
row,Compound,%Inh
1,OCCCNc1nccc(-c2c(-c3cccc(C(F)(F)F)c3)nn3cc(C(F)(F)F)ccc23)n1 [GW630813],12%
2,COc1cc(Nc2nccc(N3CCC(NC(=O)C4COc5ccccc5O4)C3)n2)cc(OC)c1OC (stereo not drawn) [GSK1379761],25%
3,CCc1ccc(-c2ccc3c(c2)-c2nn(C)cc2S(=O)(=O)N3C)cc1,0%
4,COc1cc(Nc2nccc(N3CCC(NC(=O)C(C)c4ccc(Cl)cc4)C3)n2)cc(OC)c1OC (stereo not drawn) [GSK1379757],7%
5,CCS(=O)c1ccc(-c2coc3ccc(-c4nnc(C)o4)cc23)cc1 (stereo not drawn),0%
6,O=C1NC(=O)C(c2ccccc2)=C1Nc1cccc(O)c1 [SB-390534],0%
7,COc1cccc(-n2cnc3c(N)ncnc32)c1 [SKF-97416],0%
8,COc1cc2ncn(-c3cc(OCc4ccncc4)c(C(N)=O)s3)c2cc1OC [GSK336313],17%
9,COC(=O)c1c(-c2ccccc2)c2cc(Br)ccc2c(=O)n1Cc1ccc(S(C)(=O)=O)cc1,1%
10,Nc1ncnc2c1ncn2-c1cccc(F)c1 [SKF-97560],19%
11,Nc1n[nH]c2nnc(-c3ccccc3)c(-c3ccccc3)c12 [GW554060],0%
12,Cc1ccc(-c2ccc3c(ccc4sc5c(c43)NC[C@@H](C)N=C5N(C)C)n2)cn1,0%
13,COc1cc2ncn(-c3cc(OCc4ccc(S(C)(=O)=O)cc4)c(C(N)=O)s3)c2cc1OC [GW869979],15%
14,Cl.NS(=O)(=O)c1cccc(Nc2cc(-c3ccc(F)cc3)n[nH]2)c1 [GW824645],0%
15,COc1cccc(C2=C(N(C)c3ccccc3)C(=O)NC2=O)c1 [SB-334865],0%
16,CCn1c(-c2ccoc2)nc2cnccc21 [SB-733887],10%
17,COc1cc2nccc(Nc3cccc(Oc4ccccc4)c3)c2cc1OC.Cl [GW284543],38%
18,CCC(=O)c1c(-c2ccccc2)c2cc(Cl)ccc2c(=O)n1Cc1cc(S(C)(=O)=O)n(CC(N)=O)n1,0%
19,CCn1c(-c2nonc2N)nc2ccccc21 [SB-693162/GW549034],0%
20,CN(C)c1cc(-c2ccc3c(N)n[nH]c3c2)nc(N)n1 [GSK2219329],19%
21,Cc1ccccc1COc1cc(-n2cnc3cc(Cl)ccc32)sc1C(N)=O [GW813349],10%
22,Cl.c1ccc(Cn2cnc3cc(Nc4ncnc5ccccc45)ccc32)cc1 [GW272142],3%
23,Nc1ncnc2c1ncn2-c1cccc2ccccc12 [SKF-97184],10%
24,COc1ccc(CNC(=O)NC2CCN(c3ccnc(Nc4ccc(F)cc4)n3)C2)cc1 (stereo not drawn) [GSK1379706],0%
